Bioassay records deposited in PubChem BioAssay by The Scripps Research Institute Molecular Screening Center.
The list is not random: actives were taken first. Their share in the collection is about 2.9%.
PLC-beta3 inh: PLC-beta3 (human) inhibition, primary screen; Q01970; Purified PLC-beta3, fluorogenic substrate, fluorescence; inhibition, % at 12.2 µM; 370,000 tested, 0.18% active; AID 720704; in the data active = inhibition above about 11%;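 also: 0% = median of compound wells on plate and 100% = full blocker control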
KLK7 zymogen act: activators of human kallikrein-7 zymogen; purified proKLK7, EDANS-DABCYL substrate fluorescence; 100% is mature enzyme control, 0% vehicle; 370,000 tested, 0.9% active; activation, % at 7 µM; AID 652039; P49862;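 active = activation above the mean of all tested compounds plus 3 SD, computed per campaign excluding outliers beyond control limits, cut at about 13% in these data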
ADAM10 inh: inhibits human ADAM10. recombinant ADAM10, EDANS/DABCYL FRET peptide cleavage, 3 h. AID 720582. inhibition, % at 7 µM. 370,000 tested, 0.62% active;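 active = inhibition above a per-campaign cutoff equal to the mean of compounds falling between control-based bounds plus 3 SD, cut at about 20% in these data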;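 also: 0% = DMSO wells while the 100% control is not disclosed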
PLC-gamma1 inh: PLC-gamma1 (human) inhibition, primary screen. purified PLC-gamma1, fluorogenic substrate, fluorescence. 370,000 tested, 0.84% active. AID 720700. P19174. inhibition, % at 12.2 µM; in the data active = inhibition above about 9.5%
ADAM17 inh: inhibitors of human ADAM17; recombinant ADAM17, EDANS/DABCYL FRET peptide cleavage; inhibition, % at 6.95 µM; 370,000 tested, 0.83% active; P78536;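 active = inhibition above the mean of compounds lying between control limits plus 3 SD, set per campaign, cut at about 8.5% in these data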;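 also: 0% = DMSO-only wells as the low control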
Target sequence (P78536 215-824 limits assumed): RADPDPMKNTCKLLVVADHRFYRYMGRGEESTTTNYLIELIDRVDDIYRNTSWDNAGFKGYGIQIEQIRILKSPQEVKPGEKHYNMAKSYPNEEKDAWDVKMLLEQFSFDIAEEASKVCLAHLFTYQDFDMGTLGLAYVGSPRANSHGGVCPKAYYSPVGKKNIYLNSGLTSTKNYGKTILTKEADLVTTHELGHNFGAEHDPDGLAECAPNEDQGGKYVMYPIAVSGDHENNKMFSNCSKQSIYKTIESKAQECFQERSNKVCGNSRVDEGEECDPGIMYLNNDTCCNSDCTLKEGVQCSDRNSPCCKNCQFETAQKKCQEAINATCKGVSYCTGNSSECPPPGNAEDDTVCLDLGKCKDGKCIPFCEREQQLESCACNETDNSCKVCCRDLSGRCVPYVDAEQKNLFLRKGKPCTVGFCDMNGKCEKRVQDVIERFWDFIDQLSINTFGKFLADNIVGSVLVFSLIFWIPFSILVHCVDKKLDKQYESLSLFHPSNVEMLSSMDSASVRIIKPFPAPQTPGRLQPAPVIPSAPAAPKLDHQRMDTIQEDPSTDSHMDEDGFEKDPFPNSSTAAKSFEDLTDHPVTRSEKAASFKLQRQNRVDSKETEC
ADAM10 confirm: human ADAM10 inhibition, confirmation | shares compounds with ADAM10 inh | ADAM10 QFRET peptide cleavage, EDANS fluorescence | inhibition, % at 6.95 µM | 2,100 tested, 1% active | AID 743208;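 active = inhibition above about 20% chosen separately for each screening run, limit read from the data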;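 also: 0% = DMSO wells and 100% = marimastat wells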
ADAM17 ctr: inhibits human ADAM17 in ADAM10 exosite counter-screen. shares compounds with ADAM10 inh. ADAM17 QFRET peptide cleavage, EDANS fluorescence. inhibition, % at 6.95 µM. 2,100 tested, 0.5% active. AID 743214;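 active = mean triplicate inhibition above the solvent-only control wells' mean plus 3 SD, cut at about 12% in these data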;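 also: 0% = DMSO wells and 100% = marimastat wells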
ADAM10 ctr: counter-screen for ADAM17 exosite inhibitors: inhibitors of human ADAM10 | 2,900 tested, 47% active | recombinant ADAM10, EDANS/DABCYL FRET peptide cleavage, 3 h | AID 743256 | inhibition, % at 6.95 µM | shares compounds with ADAM17 inh;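 active = mean inhibition over the triplicate runs exceeds the activity threshold set in the earlier primary screen, cut at about 20% in these data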;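 also: 0% = DMSO wells and 100% = marimastat wells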
ADAM17 confirm: confirmation of inhibitors of human ADAM17; 2,900 tested, 65% active; recombinant ADAM17, EDANS/DABCYL QFRET peptide cleavage; inhibition, % at 6.95 µM; shares compounds with ADAM17 inh;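 active = mean inhibition across replicates above the hit cutoff set in the primary screen, cut at about 8.5% in these data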;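 also: 0% = DMSO wells and 100% = marimastat wells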
Active calls of the source: *; · = not tested or not shown.

SMILES | PLC-beta3 inh | KLK7 zymogen act | ADAM10 inh | PLC-gamma1 inh | ADAM17 inh | ADAM10 confirm | ADAM17 ctr | others
O=C(Nc1ccccc1)OC1CCC2CC1CCC2OC(=O)Nc1ccccc1 (stereo not drawn) | 4 | 0 | 24* | -1 | 12* | 9 | 3 | ADAM10 ctr=38*;ADAM17 confirm=18*
COc1ccc(-n2c(Cc3cccs3)nnc2SCC(=O)Nc2ccc(OCc3ccccc3)cc2)cc1 | -5 | 1 | 21* | 3 | 11* | 12 | 4 | ADAM10 ctr=25*;ADAM17 confirm=16*
CCOC(=O)c1[nH]c(C)c(C(=O)NCc2ccc(OC)cc2)c1C | 5 | 0 | 68* | 2 | -2 | 0 | 0
C[C@@H]1CCCCO[C@H](CN(C)C(=O)Nc2ccc(F)cc2)[C@@H](C)CN([C@H](C)CO)C(=O)c2cc(NC(=O)c3ccccc3)ccc2O1 | -2 | 0 | 23* | 3 | 3 | 3 | 0
Cc1ccc(-c2[nH]c3ccccc3c2SCCNC(=O)c2ccc(S(=O)(=O)N3CCOCC3)cc2)cc1 | -11 | -3 | 24* | -5 | 11* | 7 | 2 | ADAM10 ctr=27*;ADAM17 confirm=16*
O=C(Cn1cc([N+](=O)[O-])ccc1=O)NC1CCCCC1 | -7 | 0 | -4 | -1 | -21 | · | ·
CC(C)(C)OC(=O)C(Cc1ccc(OC(C)(C)C)cc1)NC(=O)CNC(=O)OCc1ccccc1 (stereo not drawn) | 9 | 0 | 25* | 7 | 13* | -1 | 0 | ADAM10 ctr=15;ADAM17 confirm=8
O=C(Nc1ccc2[nH]c(=S)sc2c1)Nc1ccccc1F | -4 | 0 | 24* | 3 | -3 | 6 | 2
C=CCN1C[C@@H](COCc2ccccc2)Oc2cccc(F)c2S1(=O)=O | -1 | 1 | 0 | 0 | -7 | · | ·
Cc1nccn1-c1ccc(NC(=O)[C@H]2O[C@@H](n3ccc(N)nc3=O)[C@H](O)[C@@H]2O)cc1 | 1 | 0 | -6 | -1 | -5 | · | ·
CC(C)(C)S(=O)N1Cc2cc(C(=O)NCc3ccc4c(c3)OCO4)nc(-c3cccc(-c4ccccc4)c3)c2[C@@H]1CCO (stereo partly drawn) | 0 | -1 | 26* | -2 | 9.2* | 8 | 3 | ADAM10 ctr=10;ADAM17 confirm=9.3*
Cc1cc([N+](=O)[O-])nn1CCCC(=O)Nc1cc(Oc2ccccc2)cc([N+](=O)[O-])c1 | 3 | 1 | 8 | 5 | 3 | · | ·
CCN(C[C@@H]1[C@@H](c2ccccc2)[C@H](CO)N1S(C)(=O)=O)C(=O)C1CCC1 | 1 | 0 | -4 | 0 | -2 | · | ·
COC(=O)[C@]12C[C@H](CC(=O)NCc3ccc(OC)c(OC)c3)C(=O)N(Cc3cccc4ccccc34)C1=C[C@H](C1CCCC1)O[C@@H]2C | 4 | 1 | 24* | 4 | 8 | 8 | 3
CCc1ccc(NSc2ccccc2[N+](=O)[O-])cc1 | 1 | 0 | 20* | -1 | 8 | 6 | 2
COC(=O)[C@]12C[C@H](CC(=O)NCCC(C)C)C(=O)N(Cc3ccco3)C1=C[C@H](COCc1ccccc1)O[C@@H]2C | -5 | 0 | 53* | -2 | -4 | 1 | 0
COCc1cc(C)nc(SCC(=O)Nc2cccc(C)c2C)c1C#N | 1 | 0 | 0 | 0 | -4 | · | ·
CC(C)(C)OC(=O)[C@H](Cc1ccccc1)NC(=O)c1nc[nH]c1C(=O)NCC(=O)OCc1ccccc1 | 4 | 0 | 30* | 8 | 11* | 8 | 3 | ADAM10 ctr=44*;ADAM17 confirm=20*
CCN(c1ccccc1)S(=O)(=O)c1cc(C(=O)Nc2ccccc2Cl)ccc1F | 2 | 1 | 6 | 2 | 4 | · | ·
O=[N+]([O-])c1ccc(Cn2ccc3ccc(-c4ccc5ccn(Cc6ccccc6)c5c4)cc32)cc1 | -22 | -1 | -7 | -17 | -5 | · | ·
N#Cc1nc(COc2ccccc2F)oc1NCCc1ccccc1 | -1 | 0 | 22* | 1 | 5 | 5 | 0
Cc1csc(SCC(=O)Nc2nc(-c3ccccc3)cs2)n1 | 4 | 2 | 22* | -2 | 12* | 0 | 1 | ADAM10 ctr=19;ADAM17 confirm=14*
Cc1nn(-c2ccccc2)c2sc(C(=O)NC3CCCCCC3)cc12 | 0 | 0 | -12 | 0 | -3 | · | ·
COC(=O)[C@]12C[C@H](CC(=O)NCc3ccc(C)o3)C(=O)N(Cc3ccc(Cl)cc3Cl)C1=C[C@H](C1CCCC1)O[C@@H]2C | -1 | 1 | 8 | -4 | 1 | · | ·
C[C@H](c1ccccc1)N1C[C@@H](COCc2ccccc2)Oc2cccc(N3CCCC3)c2S1(=O)=O | -1 | 1 | -2 | -2 | -2 | · | ·
SMILES | PLC-beta3 inh | KLK7 zymogen act | ADAM10 inh | PLC-gamma1 inh | ADAM17 inh | ADAM10 confirm | ADAM17 ctr | others
O=C(CSc1nnc(SCc2cccc3ccccc23)s1)Nc1ccc(S(=O)(=O)Nc2nccs2)cc1 | 0 | 0 | 35* | 9 | 11* | 7 | 2 | ADAM10 ctr=26*;ADAM17 confirm=11*
O=C(CNC(=O)c1[nH]cnc1C(=O)N[C@@H](Cc1ccccc1)C(=O)OCc1ccccc1)OCc1ccccc1 | 1 | 0 | 22* | 5 | 8.8* | 8 | 3 | ADAM10 ctr=25*;ADAM17 confirm=15*
CCOc1ccc(C(=O)Nc2nnc(NC(=S)Nc3ccccc3)s2)cc1 | -6 | 0 | 10 | 2 | 6 | · | ·
CCCCC[C@@H](C)N1C[C@H](COCc2ccccc2)Oc2cc(N3CCC[C@@H]3CO)ccc2S1(=O)=O | 2 | 0 | 21* | 2 | 8.7* | 7 | 2 | ADAM10 ctr=18;ADAM17 confirm=10*
Cc1ccc(-c2cc3c(nn2)-c2ccccc2C3=O)cc1 | 0 | 0 | 1 | 3 | -2 | · | ·
C/C(=N/Nc1ccc([N+](=O)[O-])cc1)c1ccc(C)cc1C | -48 | -1 | 23* | -43 | 9.6* | 7 | 3 | ADAM10 ctr=19;ADAM17 confirm=15*
Cc1ccc(-n2c(Cc3cccs3)nnc2SCC(=O)Nc2ccc(OCc3ccccc3)cc2)cc1 | 1 | 0 | 21* | -1 | 12* | 11 | 3 | ADAM10 ctr=22*;ADAM17 confirm=15*
CC[C@]12c3[nH]c4ccc(Cl)cc4c3CCN1C(=O)[C@@H](CC(=O)NC(C)(C)C)C[C@@H]2C(=O)N1CCN(C(=O)c2ccco2)CC1 | -1 | 0 | -12 | -2 | -2 | · | ·
COc1c(S(=O)(=O)N2CCN(c3ccc(F)cc3)CC2)ccc(Cl)c1Cl | -1 | 1 | 16 | 1 | 9.7* | · | · | ADAM10 ctr=22*;ADAM17 confirm=14*
COC(=O)C[C@H]1CC[C@@H]2[C@H](COc3ccc(NC(=O)c4cccc(F)c4)cc3C(=O)N2C)O1 | 5 | 0 | 0 | 0 | 0 | · | ·
Cc1c(NC(=O)c2cc3c(s2)-c2ccccc2OC3)cccc1[N+](=O)[O-] | -5 | 0 | -18 | -5 | -4 | · | ·
C=C(C)COc1ccc(-c2[nH]ncc2Oc2ccc(OC)cc2)c(O)c1 | 2 | 0 | 21* | 1 | 7 | 12 | 4
COc1cc(C(NC(=O)C(F)(F)F)C2CCCC=C2c2ccccc2)cc(OC)c1OC (stereo not drawn) | -6 | 0 | -6 | 3 | -2 | · | ·
